Consider four compounds from PubChem BioAssay.

Experiment [1] in a line: E. coli DRC41 culture turbidity changes, primary screen, E. coli filamentation inducer project, strain DRC41, OD650, 48 h (AID 1152).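 Further: E. coli MC1000 strain DRC41 lacking acrAB efflux pump and sulA.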 The following applies: E. coli DRC41 (acrAB sulA), higher = more signal, called active from +8 up or from −8 down.
Experiment [2] can be described thus: small-molecule binders of probe aLefty1, primary screen, biochemical, small-molecule microarray, 635/667 nm fluorescence (AID 1153).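 Further: score merges spot fluorescence with signal-to-noise ratio from the scanned slide images.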 The following applies: higher = more signal.
Experiment [3] can be described thus: PSAC antagonists in infected red cells, primary screen, cell-based, P. falciparum Indochina, OD700, 1 h (AID 1154). The following applies: P. falciparum Indochina infected RBC osmotic lysis, higher = more signal, called active from +8 up or from −8 down.
A short description of experiment [4]: PSAC antagonists in infected red cells, primary screen, cell-based, P. falciparum Indochina, OD700, 2 h (AID 1155).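 Further: lysis reports solute entry through the parasite surface anion channel PSAC; channel blockers reduce lysis of infected cells.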 The following applies: P. falciparum Indochina infected erythrocytes, osmotic lysis OD700; higher = more signal, called active from +8 up or from −8 down.
Experiment [5] in a line: osmotic lysis modulators in infected erythrocytes, primary screen, PSAC antagonist project, cell-based, P. falciparum Indochina, OD700, 3 h (AID 1156). As to conditions: higher = more signal, called active from +8 up or from −8 down.
A short description of experiment [6]: PSAC antagonists in infected red cells, primary screen, cell-based, P. falciparum Indochina, OD700, 18 h (AID 1157). The following applies: P. falciparum Indochina infected erythrocytes, osmotic lysis OD700, 18 h; higher = more signal, called active from +8 up or from −8 down.
Experiment [7] is described as follows: modulators of S6 phosphorylation in cells, primary screen, cell-based, A549, cytoblot, luminescence, serum-stimulated (AID 1158).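 Further: serum-stimulated A549 lung adenocarcinoma cells; signal is phosphorylated S6 detected by cytoblot immunostaining with HRP secondary.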 The following applies: A549 phospho-S6 cytoblot, 5 h, higher = more signal.
Experiment [8] has as its target NADPH oxidase 2 (Homo sapiens) (UniProt P04839). The experiment in a line: NOX2-dependent H2O2 signal modulators, primary screen, NOX inhibitor project, cell-based, HEK293-NOX2, PMA-stimulated, Amplex Red fluorescence (AID 1159). Further: test concentration not given here. The following applies: 45 min, higher = more signal, called active from +8 up or from −8 down.
For experiment [9], the target named is NADPH oxidase 4 (Homo sapiens) (UniProt Q9NPH5). The experiment in a line: NOX4-dependent H2O2 signal modulators, primary screen, NOX inhibitor project, cell-based, HEK293-NOX4, tetracycline-induced, Amplex Red fluorescence (AID 1160). The following applies: 45 min, higher = more signal, called active from +8 up or from −8 down.
Sequence of NADPH oxidase 4 (Homo sapiens) (Q9NPH5 whole entry, looked up): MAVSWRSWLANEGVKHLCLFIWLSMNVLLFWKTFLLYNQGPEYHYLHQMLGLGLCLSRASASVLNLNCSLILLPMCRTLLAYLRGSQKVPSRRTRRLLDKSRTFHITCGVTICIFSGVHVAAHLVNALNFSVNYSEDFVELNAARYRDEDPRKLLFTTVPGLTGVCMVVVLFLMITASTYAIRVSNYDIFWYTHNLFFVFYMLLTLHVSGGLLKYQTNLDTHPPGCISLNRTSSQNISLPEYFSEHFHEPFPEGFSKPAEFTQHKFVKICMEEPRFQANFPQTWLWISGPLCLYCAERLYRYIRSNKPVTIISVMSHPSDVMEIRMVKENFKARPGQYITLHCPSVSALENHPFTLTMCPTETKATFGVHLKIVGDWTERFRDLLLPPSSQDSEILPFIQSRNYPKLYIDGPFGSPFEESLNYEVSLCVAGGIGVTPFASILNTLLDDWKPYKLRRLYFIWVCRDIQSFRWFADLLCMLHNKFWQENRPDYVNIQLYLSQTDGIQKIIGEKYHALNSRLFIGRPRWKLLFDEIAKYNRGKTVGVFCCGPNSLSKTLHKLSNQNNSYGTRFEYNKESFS
For experiment [10], the target named is NADPH oxidase 5 (Homo sapiens) (UniProt Q96PH1). Put plainly: NOX5-dependent H2O2 signal modulators, primary screen, NOX inhibitor project, cell-based, HEK293-NOX5, Amplex Red fluorescence (AID 1161). The following applies: HEK293-NOX5, ionomycin, 45 min, higher = more signal.
Sequence of NADPH oxidase 5 (Homo sapiens) (Q96PH1 whole entry, looked up): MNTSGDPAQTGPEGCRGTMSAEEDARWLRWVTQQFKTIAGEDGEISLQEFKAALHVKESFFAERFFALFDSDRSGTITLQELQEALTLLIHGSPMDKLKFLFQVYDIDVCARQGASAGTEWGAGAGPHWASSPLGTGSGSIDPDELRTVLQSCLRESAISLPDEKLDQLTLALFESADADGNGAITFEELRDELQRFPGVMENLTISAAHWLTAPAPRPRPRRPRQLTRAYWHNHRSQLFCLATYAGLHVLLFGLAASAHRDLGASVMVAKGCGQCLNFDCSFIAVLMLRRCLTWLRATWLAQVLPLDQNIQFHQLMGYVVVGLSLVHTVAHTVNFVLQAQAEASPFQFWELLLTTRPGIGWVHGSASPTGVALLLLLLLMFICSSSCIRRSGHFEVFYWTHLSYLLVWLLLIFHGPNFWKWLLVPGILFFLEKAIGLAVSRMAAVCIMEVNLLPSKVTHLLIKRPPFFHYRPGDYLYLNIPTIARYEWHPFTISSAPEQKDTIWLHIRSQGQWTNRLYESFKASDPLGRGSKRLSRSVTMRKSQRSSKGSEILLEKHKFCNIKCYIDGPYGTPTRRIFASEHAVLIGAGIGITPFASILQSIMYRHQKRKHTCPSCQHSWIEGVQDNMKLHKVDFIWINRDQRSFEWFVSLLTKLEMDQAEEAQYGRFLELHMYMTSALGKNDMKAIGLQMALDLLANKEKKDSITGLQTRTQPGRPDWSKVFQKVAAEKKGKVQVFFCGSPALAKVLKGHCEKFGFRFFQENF
Experiment [11] can be described thus: A549 cell viability effects, profiling panel, calcein-AM fluorescence, 48 h, basal (AID 1162). Further: test concentration not given here. As to conditions: higher = more signal.
Experiment [12] can be described thus: adipocyte viability effects, profiling panel, cell-based, 3T3-L1 adipocytes, calcein-AM fluorescence, 48 h, basal (AID 1163). Further: test concentration not given here. The following applies: 3T3-L1 adipocytes viability, higher = more signal.
A short description of experiment [13]: HepG2 cell viability effects, profiling panel, calcein-AM fluorescence, 48 h, basal (AID 1164). Further: test concentration not given here. As to conditions: higher = more signal.
Experiment [14] is described as follows: MM1S cell viability effects, profiling panel, calcein-AM fluorescence, 48 h, basal (AID 1165).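 Further: viability of MM1S multiple myeloma cells under basal unstimulated conditions; test concentration not given here.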 The following applies: higher = more signal.
Experiment [15] can be described thus: basal RPMI8226 viability, no added stimulus, profiling panel, cell-based, calcein-AM fluorescence, 48 h, PK04 Diversity Set (AID 1166).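 Further: cells grown under basal conditions without added stimulus; test concentration not given here.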 The following applies: RPMI8226 myeloma viability, higher = more signal.
Experiment [16] in a line: basal HepG2 mitochondrial membrane potential changes, profiling panel, cell-based, JC-1 fluorescence, 24 h, 100 nL compound (AID 1167). Further: test concentration not given here. The following applies: higher = more signal.
Experiment [17] can be described thus: basal 3T3-L1 adipocyte mitochondrial potential changes, profiling panel, cell-based, JC-1 fluorescence, 3T3-L1 adipocytes, 24 h, 100 nL compound (AID 1168). Further: test concentration not given here. The following applies: JC-1 mitochondrial fluorescence, higher = more signal, called active from +8 up or from −8 down.
Experiment [18] in a line: basal RPMI8226 mitochondrial membrane potential changes, profiling panel, cell-based, JC-1 fluorescence, 24 h, 100 nL compound (AID 1169). Further: test concentration not given here. As to conditions: RPMI8226 myeloma, JC-1 mitochondrial potential fluorescence, higher = more signal.
The nature of experiment [19]: basal MM1S mitochondrial membrane potential changes, profiling panel, cell-based, JC-1 fluorescence, 24 h, 100 nL compound (AID 1170). Further: test concentration not given here. As to conditions: higher = more signal.
Experiment [20] is described as follows: A549 lung cancer cell viability effects, profiling panel, resazurin fluorescence, 24 h, PK04 Diversity Set (AID 1171). Further: test concentration not given here. As to conditions: higher = more signal, called active from +8 up or from −8 down. For orientation: Resazurin is reduced to fluorescent resorufin, in cell work by metabolically active cells.

Structures are written as SMILES. The source made the active and inactive calls.

Sequence of NADPH oxidase 2 (Homo sapiens) (P04839 whole entry, looked up): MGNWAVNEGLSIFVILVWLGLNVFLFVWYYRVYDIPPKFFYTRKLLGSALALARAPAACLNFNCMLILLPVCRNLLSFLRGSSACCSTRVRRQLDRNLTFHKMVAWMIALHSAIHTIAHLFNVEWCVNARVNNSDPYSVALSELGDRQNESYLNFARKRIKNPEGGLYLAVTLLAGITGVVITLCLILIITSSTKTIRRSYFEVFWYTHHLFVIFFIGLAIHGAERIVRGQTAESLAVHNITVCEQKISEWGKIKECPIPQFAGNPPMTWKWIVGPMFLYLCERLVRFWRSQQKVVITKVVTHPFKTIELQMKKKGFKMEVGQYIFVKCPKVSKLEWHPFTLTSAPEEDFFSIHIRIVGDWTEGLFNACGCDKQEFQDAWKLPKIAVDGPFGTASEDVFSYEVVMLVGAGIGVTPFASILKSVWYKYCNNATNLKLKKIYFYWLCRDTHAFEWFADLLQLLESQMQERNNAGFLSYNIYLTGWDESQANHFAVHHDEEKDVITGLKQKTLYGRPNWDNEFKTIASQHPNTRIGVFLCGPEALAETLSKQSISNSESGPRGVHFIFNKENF

`COC(=O)c1ccc(OC)c(/C=C\CC(CCc2ccccc2)OC(=O)c2ccncc2)c1` (stereo not given): the z-score in experiment [1] is -0.295 (inactive); in experiment [3], 17.9 (active); in experiment [4], 3.19 (inactive); in experiment [5] it was 0.533 (inactive); in experiment [6] it was 0.672 (inactive); in experiment [7], -0.224. Further, the z-score is -0.392 (inactive) in experiment [8]; 0.67 (inactive) in experiment [9]; -0.11 in [10]; -0.568 in experiment [11]; 0.115 in experiment [12]; -0.457 in [13]. In addition, the z-score in experiment [14] was -2.19; in experiment [15], -2.2; in experiment [16], -1.28; in experiment [17], -1.32 (inactive); in experiment [18], -0.745; in experiment [19], 0.256. The z-score in experiment [20] was 2.06 (inactive). Also, the composite z-score in experiment [2] was -0.251.
As to `COc1ccc([Si](C)(C)[C@@H]2[C@@H](CCO)O[C@]3(C(=O)N(Cc4cccc(N5C(=O)COc6ccccc65)c4)c4ccccc43)[C@H]2C)cc1`, the z-score in experiment [1] was 0.111 (inactive); in [3], 3.9 (inactive); in experiment [4], 3.53 (inactive); in experiment [5], 0.797 (inactive); in experiment [6], 2.26 (inactive); in experiment [7], 0.373. The z-score was 0.416 (inactive) in experiment [8]; 1.36 (inactive) in experiment [9]; 1.49 in experiment [10]; -2.03 in [11]; 0.574 in [12]; -4.17 in experiment [13]. The z-score is -2.95 in [14]; -4.16 in experiment [15]; -0.527 in experiment [16]; 0.351 (inactive) in experiment [17]; -1.09 in experiment [18]; -1.7 in experiment [19]. The z-score in [20] was -2.6 (inactive). The same compound returned a composite z-score in [2] of 0.139.
Regarding `COc1ccc(C#Cc2ccc3c(c2)[C@]2(C(=O)N3)[C@H](C(N)=O)[C@H]3C(=O)O[C@H](c4ccccc4)[C@H](c4ccccc4)N3[C@@H]2c2ccc(O)cc2)cc1`, the z-score in experiment [1] was -0.203 (inactive); in [3] it was 3.46 (inactive); in [4], 1.63 (inactive); in experiment [5] it was 0.0128 (inactive); in experiment [6], 1.23 (inactive); in experiment [7] it was 0.0535. Besides, the z-score was 0.945 (inactive) in experiment [8]; 0.346 (inactive) in [9]; -1.04 in [10]; -0.765 in experiment [11]; 0.13 in experiment [12]; -4.5 in experiment [13]. Also, the z-score in [14] is -3.29; in [15], -4.56; in [16] it was -3.11; in experiment [17], 0.283 (inactive); in experiment [18] it was -1.1; in [19], -2.28. Also, the z-score in [20] was -1.05 (inactive). The composite z-score in experiment [2] was -0.131.
Consider `C=CCNC(=O)[C@H]1[C@@H]2C(=O)O[C@@H](c3ccccc3)[C@@H](c3ccccc3)N2[C@@H](c2ccc(O)cc2)[C@]12C(=O)N(C(=O)OCCOC)c1ccc(C#CC3(O)CCCCCC3)cc12`, for which the z-score in experiment [1] was 1.91 (inactive); in experiment [3] it was 0.842 (inactive); in [4], 0.788 (inactive); in [5], 0.0365 (inactive); in experiment [6], 0.222 (inactive); in experiment [7], 0.281. Further, the z-score in [8] was 1.37 (inactive); in experiment [9], 0.903 (inactive); in [10], 1.89; in [11], 0.904; in experiment [12], 0.76; in [13], 2.26. For the same compound, the z-score in experiment [14] is -1.2; in experiment [15], -3.53; in [16], -1.84; in experiment [17], 0.509 (inactive); in experiment [18], -0.713; in [19], -0.808. Further, the z-score in experiment [20] is -0.316 (inactive). The compound further showed a composite z-score in experiment [2] of 0.0313.
